Bioassay records: PubChem BioAssay, several laboratories
Mtb hypoxia rep: reduces hypoxia-regulated biosensor signal in M. tuberculosis | M. tuberculosis hypoxia-regulated fluorescent reporter, fluorescence | AID 1159583 | 300,000 compounds, 0.1% hits | fluorescence inhibition, % (test concentration not listed); in the data active = fluorescence inhibition mostly above about 23%, no sharp cut-off; inactive = mostly below about 17%
FBA Mtb inh: inhibitors of M. tuberculosis fructose-bisphosphate aldolase; purified M. tuberculosis FBA, fluorescence read-out; inhibition, % at 1 µM; AID 588726; 360,000 compounds, 2.3% hits; in the data active = inhibition above about 27%;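 note: 0% = vehicle and 100% = reference inhibitor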
Target sequence (P9WQA3 whole entry, looked up): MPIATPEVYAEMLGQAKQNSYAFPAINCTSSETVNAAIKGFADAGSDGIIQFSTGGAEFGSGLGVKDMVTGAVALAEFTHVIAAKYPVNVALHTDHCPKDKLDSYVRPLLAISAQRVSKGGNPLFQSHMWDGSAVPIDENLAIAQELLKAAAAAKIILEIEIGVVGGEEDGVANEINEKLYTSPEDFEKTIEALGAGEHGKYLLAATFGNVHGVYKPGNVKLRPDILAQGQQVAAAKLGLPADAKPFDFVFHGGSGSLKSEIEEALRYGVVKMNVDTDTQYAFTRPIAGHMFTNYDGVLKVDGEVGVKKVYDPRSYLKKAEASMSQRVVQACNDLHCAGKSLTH
UGM FP inh: blocks M. tuberculosis UGM enzyme. purified UGM, fluorescence polarization probe displacement. inhibition, % at 10 µM. 320,000 compounds, 0.06% hits. AID 504406; in the data active = inhibition above about 10%, passing the limit was not always enough
Target sequence (P9WIQ1 whole entry, looked up): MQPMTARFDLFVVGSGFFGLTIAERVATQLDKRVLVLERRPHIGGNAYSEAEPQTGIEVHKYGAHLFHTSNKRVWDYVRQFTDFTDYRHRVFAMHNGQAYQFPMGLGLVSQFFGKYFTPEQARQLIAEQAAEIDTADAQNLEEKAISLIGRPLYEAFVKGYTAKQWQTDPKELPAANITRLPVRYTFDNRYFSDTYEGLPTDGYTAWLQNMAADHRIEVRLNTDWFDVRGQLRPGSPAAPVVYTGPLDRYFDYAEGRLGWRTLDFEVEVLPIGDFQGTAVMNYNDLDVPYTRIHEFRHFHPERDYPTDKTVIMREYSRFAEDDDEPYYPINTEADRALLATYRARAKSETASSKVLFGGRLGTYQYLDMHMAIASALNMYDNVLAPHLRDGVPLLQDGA
FadD28 FP inh: M. tuberculosis FadD28 bisubstrate binding inhibition; FadD28 bisubstrate probe binding, fluorescence polarization; AID 588549; 360,000 compounds, 0.22% hits; inhibition, % at 12.5 µM; in the data active = inhibition above about 8.5%, passing the limit was not always enough
GDH-TPI inh: counter-screen for M. tuberculosis FBA inhibitors: GDH-TPI coupled enzymes; GDH-TPI coupled enzyme counterscreen, NADH absorbance; inhibition, % at 4.8 µM; 360,000 compounds, 1.2% hits; in the data active = inhibition above about 30%;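 note: 0% = DMSO wells and 100% = wells lacking the enzyme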
Rv3671c inh: Rv3671c (M. tuberculosis) protease inhibition | P9WHR9 | inhibition, % at 5.96 µM | 320,000 compounds, 0.048% hits | AID 2606; in the data active = inhibition above about 38%;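 note: extracellular domain of Rv3671c used as enzyme; 0% = enzyme with DMSO and 100% = no enzyme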
The depositor's hits bear a star; / = not tested or not shown; + = active, no number; ! = a repeat was not active. In the library only some 3.5% were active in any assay of this set; here they are far more common.

SMILES | Mtb hypoxia rep | FBA Mtb inh | UGM FP inh | FadD28 FP inh | GDH-TPI inh | Rv3671c inh
CCCCc1cc(=O)oc2c(CN(C)C)c(O)c(Cl)cc12 | 7.0 | / | -2.2 | 1.4 | 12.5 | -3.9
c1coc(-c2nnc(-c3cccs3)o2)c1 | 10.4 | 149.5* | -0.4 | -3.0 | 6.4 | 10.2
O=C(NNC(=S)Nc1ccccc1Cl)c1ccncc1 | -5.7 | -3.4 | 4.4 | -0.8 | 33.8* | 7.2
CCNC(=S)NN=Cc1ccc(OCC(=O)Nc2ccc(OC)cc2)c(OC)c1 | 9.7 | / | / | / | / | /
COc1cc(OC)c(OC)cc1/C=N/NC(=O)CCc1c(C)n[nH]c1C | / | 21.9 | -2.2 | -2.7 | 55.9* | 1.8
Cc1ccccc1OCc1nc2ccccc2c(=O)n1N=Cc1cn[nH]c1-c1ccc(Br)cc1 | 2.0 | / | / | / | / | /
CCOc1ccc(C(=O)Nc2nnc(S(=O)(=O)N(C)Cc3ccco3)s2)cc1 | / | 6.9 | -0.7 | -2.1 | 39.1* | -24.6
O=[N+]([O-])c1ccc(O)c(C=Nn2c(-c3ccccc3)n[nH]c2=S)c1 | 10.4 | / | / | / | / | /
C=CCC1S/C(=N/N=C/c2cccs2)NC1=O (stereo not given) | / | -2.6 | -3.0 | -1.4 | 53.5* | 2.6
O=C(NN1C(=O)/C(=C/c2cc([N+](=O)[O-])ccc2O)SC1=S)c1ccccc1O | / | / | 2.2 | / | / | 51.7*
COc1cc(OC)cc(C(=O)NCC(=O)OCc2cc(=O)oc3cc(OC)ccc23)c1 | -1.8 | 14.9 | 2.4 | -6.3 | 11.3 | -2.2
O=C(Nc1cccc(-c2cn3cccnc3n2)c1)c1ccco1 | -20.3 | + | 0.5 | -2.3 | 23.8 | 4.6
CC(C)CC(NC(=O)c1nc[nH]c1C(=O)NC(CCCCNC(=O)OC(C)(C)C)C(=O)OC(C)(C)C)C(=O)OCc1ccccc1 (stereo not given) | -3.3 | / | / | / | / | /
O=C(CC1CC=CCCC(Cc2ccc(F)cc2)C(=O)OCC(Cc2c[nH]c3ccccc23)NC1=O)NCCO (stereo not given) | -1.0 | / | / | / | / | /
O=C(CN1C(=O)/C(=C/c2ccco2)SC1=S)Nc1ccc(C(=O)O)c(O)c1 | 3.2 | -2.6 | 0.7 | 23.1* | 16.7 | -10.6
CCc1ccccc1NC(=O)c1cnc2scc(C)n2c1=O | 4.4 | -0.6 | 1.1 | -2.2 | 1.4 | 1.4
CC(Oc1ccc2c(-c3ccccc3)cc(=O)oc2c1)C(=O)N1CCOCC1 (stereo not given) | 4.8 | -1.9 | 2.3 | -2.0 | 20.0 | 6.2
COc1cc(NC(=O)CC(C)=NNC(=O)c2ccccn2)c(OC)cc1Cl | -1.2 | / | / | / | / | /
O=C(N/N=C/c1cccs1)c1c[nH]c2ccccc12 | / | 1.1 | -3.9 | -3.2 | 38.2* | 3.0
CNc1cnc(-c2ccc(F)c(F)c2F)cn1 | / | 165.9* | / | -0.3 | 10.2 | /
CN(C)c1ccc(C=Nc2cnn(C)c2C(N)=O)cc1 | / | -1.8 | -0.5 | -0.8 | 35.4* | -2.5
CC(C)(C)CN1C(N)=NCC1Cc1ccc(O)cc1 (stereo not given) | 7.4 | / | / | / | / | /
COc1ccc(-c2nc3c(=O)n(C)c(=O)[nH]c3n2CCc2ccccc2)cc1 | / | 184.2* | -0.9 | -2.7 | 8.3 | 3.7
COc1ccc(C2CC(c3ccc(Cl)cc3)=NN2c2ccc(S(N)(=O)=O)cc2)cc1 (stereo not given) | 1.0 | + | / | -2.9 | 6.2 | /
Cc1coc2cc3oc(=O)c(CCC(=O)N4C[C@H]5C[C@@H](C4)c4cccc(=O)n4C5)c(C)c3cc12 | / | 17.1 | 1.0 | 0.2 | 11.8 | -4.2
SMILES | Mtb hypoxia rep | FBA Mtb inh | UGM FP inh | FadD28 FP inh | GDH-TPI inh | Rv3671c inh
Cc1cc(NN=Cc2ccc(O)cc2O)nc(-c2ccccc2O)n1 | 2.7 | / | / | / | / | /
C=C(C)C1CC[C@]2(C(=O)O)CC[C@]3(C)C(CCC4[C@@]5(C)CCC(O)C(C)(C)C5CC[C@]43C)C12 (stereo not given in full) | -5.4 | / | / | / | / | /
CCCCn1nc2cc(C(=O)NCCCCc3ccccc3)ccc2c1OCC | 4.1 | 24.5 | 4.3 | -1.9 | -1.7 | 4.0
O=C1C=CN(Cc2ccccc2)CC1 | 20.7 | 3.3 | -0.4 | -0.8 | 25.0 | 0.4
O=C(/C=C\Nc1ccccn1)c1ccc(Cl)cc1 | 11.4 | 1.1 | -0.4 | -1.7 | 31.5* | -7.5
Cc1ccc(-c2nc3ccccc3s2)cc1S(=O)(=O)N1CCCC1 | 4.5 | 0.7 | 5.3 | -5.5 | 6.1 | -9.0
O=C(NN=Cc1cc([N+](=O)[O-])ccc1O)c1ccc(COc2ccc3c(c2)CCC3)o1 | 8.1 | / | / | / | / | /
CC(C)Cc1[nH]c(=O)c(C#N)c2c1COC(C)(C)C2 | 12.9 | 16.5 | 2.0 | -0.8 | 31.0* | 2.7
Cc1onc(-c2ccccc2)c1C(=O)N/N=C/c1ccc(O)c([N+](=O)[O-])c1 | / | -7.2 | 2.2 | 0.1 | 34.9* | /
CCOC(=O)C(C#N)=NNc1ccc(S(=O)(=O)N2CCc3ccccc32)cc1 | 10.5 | / | / | / | / | /
O=C(CN1CCCC1)N/N=C/c1ccc(-c2cccc(Cl)c2)o1 | / | 0.5 | -0.3 | -9.7 | 31.9* | 9.9
COc1ccc(S(=O)(=O)N(C)CC2Oc3ccc(NC(=O)Nc4ccc5c(c4)OCO5)cc3CC(=O)N(C(C)CO)CC2C)cc1 (stereo not given) | 8.3 | / | / | / | / | /
COc1ccc(-c2cc(-c3ccc(O)cc3)nc(N)c2C#N)cc1 | 7.3 | 48.7* | -0.5 | -5.5 | 3.5 | -20.4
CCOc1ccc(-c2c(C(=O)N/N=C/c3ccco3)nnn2-c2nonc2N)cc1 | / | 1.7 | 2.8 | 0.3 | 42.7* | -11.8
O=C(O)c1cc(-c2ccco2)nc2ccc(Br)cc12 | -2.1 | -3.5 | 1.8 | 29.2*! | 2.7 | -5.1
Cc1[nH]n(-c2ccc([N+](=O)[O-])cc2)c(=O)c1C=NCCc1c(C)[nH]c2ccccc12 | -0.9 | -1.6 | -1.0 | -1.0 | 30.7* | -2.3
Cc1ccn2c(C(=O)N/N=C\c3cccs3)c(C)nc2c1 | / | 0.2 | 0.0 | -1.0 | 62.4* | 2.0
O=C(Nc1cccc(-c2nc3ccccc3[nH]2)c1)c1cccc(NC(=O)c2ccco2)c1 | -1.7 | 2.5 | -0.8 | 17.4* | 6.7 | -138.4
CC(CC(=O)NC1CCCC1)=NNC(=O)Cc1csc(N)n1 | 3.9 | / | / | / | / | /
Cn1ncnc1SCc1cn2cccnc2n1 | 2.2 | 130.1* | -3.2 | -0.8 | 8.3 | -2.2
CC(NC(=O)C(=O)NN=Cc1ccccc1)c1ccccc1 (stereo not given) | 8.8 | / | / | / | / | /
COc1ccc(C=NNC(=O)c2cccc(NC(=O)c3ccc(F)cc3)c2)c(C(=O)O)c1OC | -8.3 | / | / | / | / | /
CCC(C)C(C(=O)N1CCNCC1)n1cc(C(N)Cc2ccc(O)cc2)nn1 (stereo not given) | 3.6 | / | / | / | / | /
NC(=O)C1CC2(CC(c3cccc(NC(=O)CC(c4ccccc4)c4ccccc4)c3)=NO2)CN1C(=O)CC(c1ccccc1)c1ccccc1 (stereo not given) | -5.5 | / | / | / | / | /
S=c1[nH]nc(-c2cc3ccccc3o2)n1Cc1ccccc1 | -0.6 | 132.1* | 0.6 | -0.1 | 19.8 | -1.8
SMILES | Mtb hypoxia rep | FBA Mtb inh | UGM FP inh | FadD28 FP inh | GDH-TPI inh | Rv3671c inh
COc1ccc(C2CC2C(C)=NOC(=O)c2ccc(F)cc2)cc1 (stereo not given) | 5.5 | / | / | / | / | /
COc1ccc(C=NNC(=O)c2cc(-c3cccnc3)nc3ccccc23)c(OC)c1 | -2.8 | / | / | / | / | /
CCOC(=O)C1=C(C)NC(=O)NC1c1cn(-c2ccccc2)nc1-c1cccs1 (stereo not given) | -2.3 | 3.1 | -0.6 | -2.8 | -9.4 | -0.6
NC(=NOC(=O)CCCC(=O)O)c1ncc(C(F)(F)F)cc1Cl | 9.3 | / | / | / | / | /
CCOC(=O)C1CCCN(c2oc(-c3ccc(OC)cc3)nc2C#N)C1 (stereo not given) | -2.8 | 131.8* | -0.2 | -3.1 | -1.9 | -2.0
O=C(NN=Cc1ccc([N+](=O)[O-])cc1)c1cc(-c2ccc3c(c2)OCO3)n[nH]1 | 10.1 | / | / | / | / | /
